Inconclusive results are not listed. A number with no mark means an inactive call. Activity calls are given as the source filed them. Calls come from the whole dose curve; as a rule, active = well fitted curve in the direction sought with a large enough effect; inconclusive = small, poorly fitted or top-dose-only effect, or another doubt; inactive = no such curve, though single readings can be large; an effect the other way counts as inactive or inconclusive.
Tests used:
[1] = Primary redox qHTS assay for identification of artifact compounds. (AID 1845223)
Method in brief: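 Amplex Red (25 uM) and HRP (250 mU/mL) in HBSS, with compounds for 15 min, then 250 uM DTT for 30 min, room temperature, dark. Fluorescence 525/598 nm read; normalized to DMSO and 10 uM DA3003; Hill fit.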

[2] = Quantitative High-Throughput drug screen in 47 multiple myeloma cell lines against the NCATS MIPE library collection: FR4_PLB cell viability assay (AID 1918924; note: nearly all actives have a fitted effect of over 35% in size; note: potency is the fitted concentration of half-maximal effect)
Method in brief: (§1)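 CellTiter-Glo luminescence (ATP) after 48 h compound exposure, 37C/5% CO2; 500 cells/well; MIPE 4.0 approved/investigational drugs pinned in; DMSO = 100%, media only = 0% viability.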

[3] = Quantitative High-Throughput drug screen in 47 multiple myeloma cell lines against the NCATS MIPE library collection: Delta47_JCRB cell viability assay (AID 1918925; note: nearly all actives have a fitted effect of over 45% in size; note: potency is the fitted concentration of half-maximal effect)
Method in brief: (§2)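 Steps: seed 500 cells per well; pin-transfer MIPE 4.0 library; incubate 48 h at 37C, 5% CO2, humidified; add CellTiter-Glo, 5 min room temperature; read luminescence.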

[4] = Quantitative High-Throughput drug screen in 47 multiple myeloma cell lines against the NCATS MIPE library collection: EJM_DSMZ cell viability assay (AID 1918926; note: nearly all actives have a fitted effect of over 30% in size; note: potency is the fitted concentration of half-maximal effect)
Method in brief: as §2

[5] = Quantitative High-Throughput drug screen in 47 multiple myeloma cell lines against the NCATS MIPE library collection: AMO1_DSMZ cell viability assay (AID 1918927; note: nearly all actives have a fitted effect of over 30% in size; note: potency is the fitted concentration of half-maximal effect)
Method in brief: as §2

[6] = Quantitative High-Throughput drug screen in 47 multiple myeloma cell lines against the NCATS MIPE library collection: ARP1_JJKsccF8 cell viability assay (AID 1918928; note: nearly all actives have a fitted effect of over 40% in size; note: potency is the fitted concentration of half-maximal effect)
Method in brief: (§3)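 Luminescence from CellTiter-Glo, taken after 5 min at room temperature, reports cellular ATP as viability. Cells (500 per well) had been treated 48 h at 37 °C with MIPE 4.0 compounds, scaled between DMSO and medium-only controls.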

[7] = Quantitative High-Throughput drug screen in 47 multiple myeloma cell lines against the NCATS MIPE library collection: ARD_JJKsccE7 cell viability assay (AID 1918929; note: potency is the fitted concentration of half-maximal effect)
Method in brief: as §2

[8] = Quantitative High-Throughput drug screen in 47 multiple myeloma cell lines against the NCATS MIPE library collection: Karpas620_DSMZ cell viability assay (AID 1918959); note: nearly all actives have a fitted effect of over 30% in size; note: potency is the fitted concentration of half-maximal effect
Method in brief: as §1

[9] = Quantitative High-Throughput drug screen in 47 multiple myeloma cell lines against the NCATS MIPE library collection: KMM1_JCRB cell viability assay (AID 1918960); note: nearly all actives have a fitted effect of over 30% in size; note: potency is the fitted concentration of half-maximal effect;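 for viability (% of DMSO): 100% = DMSO-treated cells and 0% = medium-only wells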
Method in brief: as §3

[10] = Quantitative High-Throughput drug screen in 47 multiple myeloma cell lines against the NCATS MIPE library collection: Karpas417_ECACC cell viability assay (AID 1918961); settings: Karpas417 myeloma viability, CellTiter-Glo ATP luminescence, 48 h; viability (% of DMSO): at 45.8 µM (top of the series); note: potency is the fitted concentration of half-maximal effect
Method in brief: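 Myeloma cells (500 per well) were exposed to MIPE 4.0 compounds by pin transfer and incubated 48 hours at 37C, 5% CO2. Viability was read as ATP by CellTiter-Glo luminescence, normalised to DMSO (100%) and media-only (0%) wells.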

Row | Structure (SMILES) | Potency [1] | Potency [2] | Potency [3] | Potency [4] | Potency [5] | Potency [6] | Potency [7] | Potency [8] | Potency [9] | Potency [10] | redox activity (% of DA3003) [1]
1 | O=C(Cc1ccc(-c2ccc(OCCN3CCOCC3)cc2)cn1)NCc1ccccc1 | inactive | 9.3 nM (active) | 26.4 nM (active) | 66.2 nM (active) | 13.2 nM (active) | 16.6 nM (active) | 16.6 nM (active) | 4.2 nM (active) | 11.8 nM (active) | – | –
2 | CCn1nnc2c(N3CCOCC3)nc(-c3ccc(NC(=O)Nc4ccc(C(=O)N5CCN(C)CC5)cc4)cc3)nc21 | inactive | 7.4 nM (active) | 13.2 nM (active) | 469 nM (active) | 52.6 nM (active) | 66.2 nM (active) | 37.2 nM (active) | – | – | – | –
3 | Cc1ccc(C(N)=O)cc1Nc1nccc(-c2cn(C(C)C)c3cnccc23)n1 | inactive | 9350 nM (active) | 3320 nM (active) | 7430 nM (active) | 2640 nM (active) | 6620 nM (active) | 3720 nM (active) | 6620 nM (active) | 4180 nM (active) | 2960 nM (active) | –
4 | C#Cc1cccc(Nc2ncnc3cc(OC)c(OCCCCCCC(=O)NO)cc23)c1 | inactive | 74.3 nM (active) | 66.2 nM (active) | 469 nM (active) | 52.6 nM (active) | 118 nM (active) | 74.3 nM (active) | 74.3 nM (active) | 52.6 nM (active) | – | –
5 | c1nc2nc(Nc3ccc(N4CCOCC4)cc3)nc(NC3CCCCC3)c2[nH]1 | inactive | 26400 nM (active) | 6620 nM (active) | 14800 nM (active) | 4690 nM (active) | 14800 nM (active) | 3320 nM (active) | 6620 nM (active) | 4690 nM (active) | 743 nM (active) | –
6 | COc1c(OCCCN2CCOCC2)ccc2c3n(c(=NC(=O)c4cnc(N)nc4)nc12)CCN3 | – | 2880 nM (active) | 182 nM (active) | – | 512 nM (active) | 28.8 nM (active) | 14.4 nM (active) | 102 nM (active) | 12.9 nM (active) | 8.1 nM (active) | -6.72% [at 11.5 µM]
7 | C=CCn1c(=O)c2cnc(Nc3ccc(N4CCN(C)CC4)cc3)nc2n1-c1cccc(C(C)(C)O)n1 | inactive | 132 nM (active) | 418 nM (active) | 1480 nM (active) | 590 nM (active) | 1180 nM (active) | 264 nM (active) | – | 332 nM (active) | – | –
8 | COc1ccc(-n2nc(C(N)=O)c3c2C(=O)N(c2ccc(N4CCCCC4=O)cc2)CC3)cc1 | inactive | inactive | inactive | inactive | – | inactive | inactive | inactive | inactive | – | –
9 | COc1cc2c(NC3CCN(C(C)C)CC3)nc(C3CCCCC3)nc2cc1OCCCN1CCCC1 | inactive | 7430 nM (active) | 4690 nM (active) | 10500 nM (active) | – | 7430 nM (active) | – | 8330 nM (active) | 23500 nM (active) | – | –
10 | Cc1nc(N)ncc1-c1nc(N2CCOCC2)c2sc(C(C)(C)O)cc2n1 | inactive | 8330 nM (active) | 235 nM (active) | 1480 nM (active) | 1320 nM (active) | 105 nM (active) | 33.2 nM (active) | – | 332 nM (active) | – | –
11 | COc1cc(Nc2ncc(F)c(Nc3ccc4c(n3)N(COP(=O)(O)O)C(=O)C(C)(C)O4)n2)cc(OC)c1OC | inactive | inactive | 5900 nM (active) | 23500 nM (active) | 5260 nM (active) | – | 1180 nM (active) | – | 1180 nM (active) | 1050 nM (active) | –
12 | CNC(=O)c1ccc(N2C(=S)N(c3cnc(C#N)c(C(F)(F)F)c3)C(=O)C23CCC3)cc1F | inactive | 14800 nM (active) | 743 nM (active) | 166 nM (active) | 332 nM (active) | – | 2090 nM (active) | 2350 nM (active) | 2090 nM (active) | 1050 nM (active) | –
13 | Cc1cc(CN2CCN(c3c(Br)cnc4nc(-c5ccc(N6CCN(C)CC6)cc5)[nH]c34)CC2)no1 | inactive | 18700 nM (active) | 2640 nM (active) | 6620 nM (active) | – | 14800 nM (active) | – | – | inactive | inactive | –
14 | O=C(Nc1cn[nH]c1-c1nc2ccc(CN3CCOCC3)cc2[nH]1)NC1CC1 | inactive | 2350 nM (active) | 1480 nM (active) | 1870 nM (active) | – | 4180 nM (active) | 3720 nM (active) | 5260 nM (active) | 2960 nM (active) | – | –
15 | Cc1nc(Nc2n[nH]c3c2CN(C(=O)N[C@H](CN(C)C)c2ccccc2)C3(C)C)c2sccc2n1 | inactive | 833 nM (active) | 33.2 nM (active) | 1480 nM (active) | 74.3 nM (active) | 469 nM (active) | – | 2640 nM (active) | 105 nM (active) | – | –
16 | CN1CCC(CNc2ccc3ncc(-c4cccc(OC(F)(F)F)c4)n3n2)CC1 | inactive | 18700 nM (active) | 4690 nM (active) | 26400 nM (active) | 13200 nM (active) | 13200 nM (active) | 11800 nM (active) | 10500 nM (active) | 16600 nM (active) | 10500 nM (active) | –

Row | Structure (SMILES) | Potency [1] | Potency [2] | Potency [3] | Potency [4] | Potency [5] | Potency [6] | Potency [7] | Potency [8] | Potency [9] | Potency [10] | redox activity (% of DA3003) [1]
17 | O=C(O)Cn1nnc(-c2cc(N3CCC(Oc4cc(F)ccc4Br)CC3)no2)n1 | inactive | inactive | inactive | inactive | – | inactive | – | inactive | inactive | – | –
18 | CNC(=O)c1ccccc1Nc1nc(Nc2ccc(N3CCOCC3)cc2OC)ncc1Cl | inactive | 13200 nM (active) | 148 nM (active) | 13200 nM (active) | 418 nM (active) | 935 nM (active) | 93.5 nM (active) | – | 296 nM (active) | – | –
19 | O=C(O)C1(Cc2cccc(Nc3nccs3)n2)CCC(Oc2cccc(Cl)c2F)CC1 (configuration not stated) | inactive | 418 nM (active) | 166 nM (active) | inactive | 235 nM (active) | 590 nM (active) | – | 74.3 nM (active) | – | – | –
20 | O=C(c1cncc(Br)c1)N1CCC(N2CCCC2)CC1 | inactive | inactive | inactive | – | inactive | 16600 nM (active) | inactive | inactive | inactive | – | –
21 | CC(=O)Nc1nc(C)c(-c2ccc(Cl)c(S(=O)(=O)NCCO)c2)s1 | inactive | 13200 nM (active) | 662 nM (active) | 11800 nM (active) | 1320 nM (active) | – | 418 nM (active) | 6620 nM (active) | 3720 nM (active) | 132 nM (active) | –
22 | CC1COC2(CCN(c3nc(=O)c4cc(C(F)(F)F)cc([N+](=O)[O-])c4s3)CC2)O1 (configuration not stated) | inactive | inactive | inactive | – | inactive | inactive | inactive | inactive | inactive | – | –
23 | CCn1cc(-c2ccnc3[nH]c(-c4cccc(CN(C)C)c4)cc23)c(-c2ccc(NC(=O)N(C)C)cc2)n1 | inactive | 20900 nM (active) | 3320 nM (active) | – | 5260 nM (active) | 5900 nM (active) | 8330 nM (active) | 20900 nM (active) | 3320 nM (active) | 1870 nM (active) | –
24 | O=C(Nc1cc(C(F)(F)F)cc(C(F)(F)F)c1)c1cc(Cl)ccc1O | inactive | 1320 nM (active) | 1870 nM (active) | 1480 nM (active) | 235 nM (active) | 1050 nM (active) | 209 nM (active) | 833 nM (active) | 132 nM (active) | 590 nM (active) | –
25 | COc1cc(C(=O)N2CCC(N3CCN(C)CC3)CC2)ccc1Nc1ncc2c(n1)N(C)c1ccccc1C(=O)N2C | inactive | 3720 nM (active) | 2640 nM (active) | – | 2350 nM (active) | 2350 nM (active) | 1660 nM (active) | 3320 nM (active) | 1660 nM (active) | 2090 nM (active) | –
26 | COc1ccc(-c2cc3c(C)nc(N)nc3n(C3CCC(OCCO)CC3)c2=O)cn1 (configuration not stated) | inactive | 33.2 nM (active) | 11.8 nM (active) | – | 41.8 nM (active) | 20.9 nM (active) | 187 nM (active) | 132 nM (active) | 23.5 nM (active) | – | –
27 | N#CCNC(=O)c1ccc(-c2ccnc(Nc3ccc(N4CCOCC4)cc3)n2)cc1 | inactive | 20900 nM (active) | 9350 nM (active) | 11800 nM (active) | – | 16600 nM (active) | inactive | inactive | inactive | – | –
28 | Cn1c2ccccc2c2c3c(c4c5ccccc5n(CCC#N)c4c21)CNC3=O | inactive | 4690 nM (active) | 1480 nM (active) | – | 935 nM (active) | 7430 nM (active) | 2350 nM (active) | 2350 nM (active) | 935 nM (active) | 148 nM (active) | –
29 | CCOc1ccccc1OCCNC(C)Cc1ccc(OC)c(S(N)(=O)=O)c1 (configuration not stated) | inactive | inactive | inactive | inactive | – | inactive | inactive | inactive | inactive | – | –
30 | Nc1ccccc1NC(=O)c1ccc(CNC(=O)OCc2cccnc2)cc1 | inactive | 2960 nM (active) | 372 nM (active) | 3720 nM (active) | 833 nM (active) | 1320 nM (active) | 935 nM (active) | 2640 nM (active) | 418 nM (active) | 469 nM (active) | –
31 | COc1cc2c(Oc3ccc(NC(=O)C4(C(=O)Nc5ccc(F)cc5)CC4)cc3F)ccnc2cc1OCCCN1CCOCC1 | inactive | 14800 nM (active) | 418 nM (active) | 18700 nM (active) | 5260 nM (active) | – | 2640 nM (active) | 6620 nM (active) | 2960 nM (active) | 2350 nM (active) | –

— PubChem BioAssay (NCATS)
